Bioassay records (PubChem BioAssay)
UBC13 polyUb = blocks human UBC13 polyubiquitin chain formation; P61088; TR-FRET; inhibition, % at 20 µM; actives 0.47% (n = 330,000); AID 485273; in the data active means inhibition above about 45%, passing the limit was not always enough
Target sequence (P61088 whole entry, looked up): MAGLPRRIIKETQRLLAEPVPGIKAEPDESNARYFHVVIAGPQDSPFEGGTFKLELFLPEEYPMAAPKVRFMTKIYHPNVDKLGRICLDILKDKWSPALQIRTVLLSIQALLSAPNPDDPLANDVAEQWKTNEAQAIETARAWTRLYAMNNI
MBD2 DNA inh = inhibitors of human MBD2 binding to methylated oligonucleotide | Q9UBB5 | TR-FRET | inhibition, % at 4.4 µM | actives 0.31% (n = 370,000); in the data active means inhibition above about 13%
Target sequence (Q9UBB5 whole entry, looked up): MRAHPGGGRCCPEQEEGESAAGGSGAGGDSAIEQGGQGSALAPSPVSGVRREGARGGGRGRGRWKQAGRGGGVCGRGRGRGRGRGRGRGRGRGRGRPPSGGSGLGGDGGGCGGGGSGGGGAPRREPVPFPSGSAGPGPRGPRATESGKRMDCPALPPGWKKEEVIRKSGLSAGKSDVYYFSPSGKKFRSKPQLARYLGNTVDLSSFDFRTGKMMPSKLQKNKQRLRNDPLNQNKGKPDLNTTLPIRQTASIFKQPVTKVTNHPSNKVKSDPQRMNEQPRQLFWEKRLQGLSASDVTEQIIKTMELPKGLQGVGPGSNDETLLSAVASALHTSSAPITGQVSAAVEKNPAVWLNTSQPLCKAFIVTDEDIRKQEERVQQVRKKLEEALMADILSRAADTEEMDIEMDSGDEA
Neddylation inh = inhibitors of human cullin neddylation | TR-FRET cullin neddylation, biochemical | actives 0.58% (n = 360,000) | P61081+Q13564 | calls only at 25 µM; in the data active means inhibition above about 36%
UHRF1 MBD2 ctr = human UHRF1 methylated DNA binding inhibitors | Q96T88 | UHRF1 binding to methylated oligo, TR-FRET | inhibition, % at 4.4 µM | actives 0.75% (n = 370,000) | AID 687016; in the data active means inhibition above about 21%;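 further: UHRF1 SRA domain binding a hemimethylated CpG hairpin DNA probe; 0% = median of test compound wells and 100% = reference inhibitor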
The depositor's hits bear a star; ! = a repeat was not active. Compounds with a hit are over-represented: about 1.8% of the library has one in this group of screens.

What do the screens show for `CCOC(=O)c1c(NC(=O)CSc2nnc(-c3ccco3)o2)sc(C)c1C`?
UBC13 polyUb: 6; MBD2 DNA inh: -1; Neddylation inh: inactive; UHRF1 MBD2 ctr: -1

Results for Cc1ccc(C(=O)N/C(=C\c2cccs2)C(=O)NCCc2c[nH]c3ccccc23)cc1 ?
UBC13 polyUb: -1; MBD2 DNA inh: 1; Neddylation inh: inactive; UHRF1 MBD2 ctr: -1

What do the screens show for `Cc1c(C(=O)N2CCCCC2)c(S(=O)(=O)N2c3ccccc3CC2C)c(C)n1C` (centres undefined)?
UBC13 polyUb: -4; MBD2 DNA inh: 2; Neddylation inh: inactive; UHRF1 MBD2 ctr: 23*

What do the screens show for `CCOc1ccc(C(=O)Nc2ccc3c(c2)OCO3)cc1OCC`?
UBC13 polyUb: -5; MBD2 DNA inh: 10; Neddylation inh: inactive; UHRF1 MBD2 ctr: 25*

How did S=C(NCc1ccco1)NCc1ccco1 do in these assays?
MBD2 DNA inh: 3; Neddylation inh: inactive; UHRF1 MBD2 ctr: 27*

How did Oc1ccc(C=NNc2nc3ccccc3s2)c(O)c1 do in these assays?
MBD2 DNA inh: -3; Neddylation inh: inactive; UHRF1 MBD2 ctr: -6

How did O=c1c2ccccc2nc(-c2ccccc2)n1/N=C/c1ccc([N+](=O)[O-])cc1 do in these assays?
UBC13 polyUb: 21; MBD2 DNA inh: -6; Neddylation inh: inactive; UHRF1 MBD2 ctr: -1

Results for NNc1ccc([N+](=O)[O-])c2[nH][nH]c(=O)c12 ?
MBD2 DNA inh: 5; Neddylation inh: inactive; UHRF1 MBD2 ctr: 40*

How did O=C1[C@H]2[C@@H](c3ccccc3)N[C@]3(CCCN(Cc4ccc(F)cc4)C3=O)[C@H]2C(=O)N1Cc1ccccc1 do in these assays?
MBD2 DNA inh: 10; Neddylation inh: inactive; UHRF1 MBD2 ctr: 23*

How did CCN(CC)S(=O)(=O)c1cccc(N=NC2=C(O)CCCC2=O)c1 do in these assays?
UBC13 polyUb: -18; MBD2 DNA inh: 6; Neddylation inh: inactive; UHRF1 MBD2 ctr: 9

Results for CC(C)NC(=O)NC(=O)COC(=O)c1c2c(nc3ccccc13)CCC2 ?
UBC13 polyUb: -8; MBD2 DNA inh: -1; Neddylation inh: inactive; UHRF1 MBD2 ctr: 0

What do the screens show for `Cc1ccc(Cl)cc1N1CCN(S(=O)(=O)c2ccc3c(c2)NC(=O)C(C)C(=O)N3)CC1` (centres undefined)?
UBC13 polyUb: 0; MBD2 DNA inh: -2; Neddylation inh: inactive; UHRF1 MBD2 ctr: 96*

Results for CC1N(C)c2cccc3cccc(c23)N1C ?
UBC13 polyUb: -26; MBD2 DNA inh: -4; UHRF1 MBD2 ctr: -5

How did COc1ccc(Cn2cc(C(=O)c3ccccc3)c(=O)c3cc(OC)ccc32)cc1 do in these assays?
UBC13 polyUb: 13; MBD2 DNA inh: -7; Neddylation inh: inactive; UHRF1 MBD2 ctr: -3

How did CCN(C(=O)COC(=O)c1cc2ccccc2cc1OC)c1c(N)n(Cc2ccccc2)c(=O)[nH]c1=O do in these assays?
MBD2 DNA inh: 0; Neddylation inh: active; UHRF1 MBD2 ctr: -3

Results for C/C(=N\NC(=S)NCC(C)(C)C)c1cc(F)cc(F)c1O ?
UBC13 polyUb: 11; MBD2 DNA inh: 8; Neddylation inh: active; UHRF1 MBD2 ctr: 1

What do the screens show for `CCN(CC(=O)NC(C)(C)C)C(=O)CN1c2cccc3cccc(c23)S1(=O)=O`?
UBC13 polyUb: 2; MBD2 DNA inh: 0; Neddylation inh: active; UHRF1 MBD2 ctr: -6

How did CC(=O)c1ccc2c3c(ccc(O)c13)CC2 do in these assays?
UBC13 polyUb: 13; MBD2 DNA inh: -2; Neddylation inh: inactive; UHRF1 MBD2 ctr: -5

Results for Oc1ccc(C2CNCCc3c2cc(O)c(O)c3Cl)cc1 (centres undefined) ?
UBC13 polyUb: 11; MBD2 DNA inh: -7; Neddylation inh: active!; UHRF1 MBD2 ctr: -2

What do the screens show for `CCc1ccc(OCC(=O)NNC(=S)NC(=O)C2CC2)c(Br)c1`?
UBC13 polyUb: 72*; MBD2 DNA inh: -5; Neddylation inh: inactive; UHRF1 MBD2 ctr: -2

What do the screens show for `CCOC(=O)Cc1csc(NC(=O)c2c(-c3ccccc3)noc2C)n1`?
UBC13 polyUb: 2; MBD2 DNA inh: -1; Neddylation inh: inactive; UHRF1 MBD2 ctr: 0

Results for CCCCCC(=O)NC(=S)Nc1ccccc1C(=O)OC ?
UBC13 polyUb: 0; MBD2 DNA inh: 12; Neddylation inh: inactive; UHRF1 MBD2 ctr: 24*

Results for CN1CCN(CCCCOc2ccc(F)cc2)CC1 ?
UBC13 polyUb: 1; MBD2 DNA inh: 12; Neddylation inh: inactive; UHRF1 MBD2 ctr: 22*

Results for O=c1c2ccccc2nc2n1C(CSCc1ccc(Cl)cc1Cl)CS2 (centres undefined) ?
UBC13 polyUb: -1; MBD2 DNA inh: 8; Neddylation inh: inactive; UHRF1 MBD2 ctr: 22*

How did O=C(CCCN1C(=O)/C(=C\c2cccs2)SC1=S)Nc1ccc(O)cc1C(=O)O do in these assays?
UBC13 polyUb: -20; MBD2 DNA inh: 0; Neddylation inh: inactive; UHRF1 MBD2 ctr: -5

What do the screens show for `COc1cc(NC(=O)c2cc(C)on2)cc(C(=O)Nc2cccc(C(F)(F)F)c2)c1`?
UBC13 polyUb: 12; MBD2 DNA inh: -3; Neddylation inh: inactive; UHRF1 MBD2 ctr: 93*!

What do the screens show for `CCC(C)[C@H]1CNC(=S)N1CCc1cc(C(F)(F)F)cc(C(F)(F)F)c1` (some centres undefined)?
UBC13 polyUb: 16; MBD2 DNA inh: -3; Neddylation inh: inactive; UHRF1 MBD2 ctr: -2

What do the screens show for `O=S(=O)(NCCCc1ccccc1)c1ccc(F)c(F)c1`?
UBC13 polyUb: 7; MBD2 DNA inh: 1; Neddylation inh: inactive; UHRF1 MBD2 ctr: 0

Results for N#Cc1ccc(CSc2ncnc3c2cnn3Cc2ccccc2)cc1 ?
UBC13 polyUb: -1; MBD2 DNA inh: 1; Neddylation inh: inactive; UHRF1 MBD2 ctr: 2

What do the screens show for `Cc1cc(C)cc(OCC(=O)OCc2cc([N+](=O)[O-])cc3c2OCOC3)c1`?
UBC13 polyUb: 2; MBD2 DNA inh: 6; Neddylation inh: inactive; UHRF1 MBD2 ctr: 2

Results for Cc1ccc(S(=O)(=O)NC(C)C(c2cccs2)N2CCOCC2)cc1 (centres undefined) ?
UBC13 polyUb: 6; MBD2 DNA inh: -7; Neddylation inh: inactive; UHRF1 MBD2 ctr: 39*

Results for CCCCCCNC(=O)N[C@H](C(=O)NCCC[C@H]1CN2C(=NC[C@H]2C)N1CCC(c1ccccc1)c1ccccc1)C(C)O (some centres undefined) ?
UBC13 polyUb: 49*

Results for CC1=NN(c2ccccc2)C(=O)/C1=C\c1ccc(Oc2ccc([N+](=O)[O-])cc2[N+](=O)[O-])cc1 ?
UBC13 polyUb: -64; MBD2 DNA inh: 15*; Neddylation inh: inactive; UHRF1 MBD2 ctr: 19

What do the screens show for `CCOC(=O)Cn1nc(/C=C/c2ccc(C)cc2)ccc1=O`?
UBC13 polyUb: -2; MBD2 DNA inh: -4; UHRF1 MBD2 ctr: -4

How did Cc1cc2c(=O)n(C)c(SCC(=O)Nc3ccc(F)cc3)nc2s1 do in these assays?
MBD2 DNA inh: 2; Neddylation inh: inactive; UHRF1 MBD2 ctr: 0

What do the screens show for `O=C(Nc1ccc(F)cc1F)Nc1csc2ccccc12`?
UBC13 polyUb: 14; MBD2 DNA inh: 0; Neddylation inh: inactive; UHRF1 MBD2 ctr: 33*
